This note sets out measurements from PubChem BioAssay (NCI).

SMILES strings stand for the structures. About 79,000 compounds went through this panel and 15% of them were active in at least one assay; those are over-represented in the sample as a whole. Unmarked numbers belong to inactive results. Calls of active or inactive are those of the source. No stated cut-off is given here; in the data, active means growth inhibition above about 70%; inactive means the rest.

Assay [1] is described as follows: NCI Yeast Anticancer Drug Screen. Data for the rad50 strain (AID 155).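 Further: 0% = growth of vehicle-only cultures of the same strain.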 The following applies: S. cerevisiae rad50 strain growth inhibition, hits give high values. The method in brief:
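Vehicle-treated cultures provide the reference for the growth inhibition reported for compound-exposed, repair-deficient yeast.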

Assay [2] can be described thus: NCI Yeast Anticancer Drug Screen. Data for the mec2-1 strain (AID 157). The following applies: S. cerevisiae mec2-1 strain, hits give high values. The method in brief:
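Vehicle-treated cultures served as reference for growth inhibition of compound-exposed mec2-1 yeast.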

Assay [3] is described as follows: NCI Yeast Anticancer Drug Screen. Data for the sgs1 mgt1 strain (AID 161).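 Further: 0% = growth of cultures given vehicle only.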 As to conditions: S. cerevisiae sgs1 mgt1 strain, hits give high values. A digest of the protocol:
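Genetically altered yeast, compound exposure, growth inhibition relative to vehicle.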

Assay [4] in a line: NCI Yeast Anticancer Drug Screen. Data for the cln2 rad14 strain (AID 165).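 Further: 0% = growth equal to vehicle treated cultures.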 As to conditions: S. cerevisiae cln2 rad14 strain, hits give high values. A digest of the protocol:
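Each compound was tested on cln2 rad14 yeast. Inhibition of growth was calculated against vehicle-exposed controls.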

The nature of assay [5]: NCI Yeast Anticancer Drug Screen. Data for the bub3 strain (AID 167). The following applies: S. cerevisiae bub3 mutant strain, hits give high values. A digest of the protocol: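 Mutant yeast screening strain plus compound; vehicle-treated cultures serve as the 0% inhibition reference.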
The nature of assay [6]: NCI Yeast Anticancer Drug Screen. Data for the mlh1 rad18 strain (AID 175). As to conditions: S. cerevisiae mlh1 rad18 strain growth inhibition, hits give high values. The method in brief: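 Vehicle-treated cultures served as the reference for growth inhibition in a yeast strain carrying DNA damage repair alterations exposed to each compound.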
The mark [7] stands for this setting: at 5.0 µM (retest, dose inferred, filed as 0.5).
Setting [8] is: at 50.0 µM (retest, dose inferred, filed as 5.0).

Consider `[Cl][Sn]([Cl])([c]1ccccc1)[c]1ccccc1.c1ccncc1.c1ccncc1`, for which the growth inhibition in assay [1] (setting [7]) was 93% (active); in assay [1] (setting [8]), 97% (active); in assay [1] (at 50.0 µM), 98% (active); in assay [2] (setting [7]), 61%; in assay [2] (setting [8]), 99% (active); in assay [2] (at 50.0 µM), 99.1% (active). Moreover, the growth inhibition in assay [3] (setting [7]) was 94% (active); in assay [3] (setting [8]), 99% (active); in assay [3] (at 50.0 µM), 99% (active); in assay [4] (setting [7]), 71% (active); in assay [4] (setting [8]), 98% (active); in assay [4] (at 50.0 µM), 98.8% (active). For the same compound, the growth inhibition is 92% (active) in assay [5] (setting [7]); 98% (active) in assay [5] (setting [8]); 97.9% (active) in assay [5] (at 50.0 µM); 95% (active) in assay [6] (setting [7]); 96% (active) in assay [6] (setting [8]); 98.7% (active) in assay [6] (at 50.0 µM).

Turning to `COc1ccc2c3c1OC1C(=O)C4CC5(c6c(O)ccc(O)c64)C(C2)N(C)CCC315` (configuration not stated), the growth inhibition in assay [1] (setting [7]) is -6%; in assay [1] (setting [8]), 99% (active); in assay [1] (at 50.0 µM) it was 98.5% (active); in assay [2] (setting [7]), -2%; in assay [2] (setting [8]) it was 92% (active); in assay [2] (at 50.0 µM), 99% (active). Moreover, the growth inhibition was -6% in assay [3] (setting [7]); 99% (active) in assay [3] (setting [8]); 99.1% (active) in assay [3] (at 50.0 µM); -14% in assay [4] (setting [7]); 98% (active) in assay [4] (setting [8]); 98.1% (active) in assay [4] (at 50.0 µM). In addition, the growth inhibition in assay [5] (setting [7]) is -3%; in assay [5] (setting [8]) it was 99% (active); in assay [5] (at 50.0 µM) it was 98.5% (active); in assay [6] (setting [7]), 13%; in assay [6] (setting [8]), 99% (active); in assay [6] (at 50.0 µM), 99% (active).

Regarding `CC(=O)OC1CCC2(C)C3CCC4(C)C(OC(=O)c5ccccc5)CCC4C3CC(Br)C2(O)C1` (configuration not stated), the growth inhibition was 35% in assay [1] (setting [7]); 56% in assay [1] (setting [8]); 87.1% (active) in assay [1] (at 50.0 µM); 27% in assay [2] (setting [7]); 39% in assay [2] (setting [8]); 87.9% (active) in assay [2] (at 50.0 µM). Further, the growth inhibition was 44% in assay [3] (setting [7]); 64% in assay [3] (setting [8]); 89.5% (active) in assay [3] (at 50.0 µM); 40% in assay [4] (setting [7]); 44% in assay [4] (setting [8]); 90.8% (active) in assay [4] (at 50.0 µM). In addition, the growth inhibition in assay [5] (setting [7]) is 45%; in assay [5] (setting [8]), 56%; in assay [5] (at 50.0 µM), 86.8% (active); in assay [6] (setting [7]), 42%; in assay [6] (setting [8]) it was 56%; in assay [6] (at 50.0 µM) it was 85.7% (active).

In the case of `CCNC(C)(C)C(SS)c1ccc(Br)cc1` (configuration not stated), the growth inhibition in assay [1] (setting [7]) is 6%; in assay [1] (setting [8]), 10%; in assay [1] (at 50.0 µM), 66.3%; in assay [2] (setting [7]), 2%; in assay [2] (setting [8]) it was -3%; in assay [2] (at 50.0 µM), 57.1%. Moreover, the growth inhibition was -3% in assay [3] (setting [7]); 18% in assay [3] (setting [8]); 73.8% (active) in assay [3] (at 50.0 µM); 25% in assay [4] (setting [7]); 33% in assay [4] (setting [8]); 34.9% in assay [4] (at 50.0 µM). Also, the growth inhibition in assay [5] (setting [7]) is -15%; in assay [5] (setting [8]) it was 17%; in assay [5] (at 50.0 µM), 84.8% (active); in assay [6] (setting [7]) it was -21%; in assay [6] (setting [8]), 20%; in assay [6] (at 50.0 µM) it was 78.6% (active).

`CC[CH2][Sn]([F])([F])[CH2]CC`: the growth inhibition in assay [1] (setting [7]) is 20%; in assay [1] (setting [8]), 94% (active); in assay [1] (at 50.0 µM), 83% (active); in assay [2] (setting [7]) it was 12%; in assay [2] (setting [8]), 97% (active); in assay [2] (at 50.0 µM), 87.7% (active). In addition, the growth inhibition in assay [3] (setting [7]) is 11%; in assay [3] (setting [8]), 94% (active); in assay [3] (at 50.0 µM), 84.7% (active); in assay [4] (setting [7]) it was 17%; in assay [4] (setting [8]) it was 91% (active); in assay [4] (at 50.0 µM), 83.5% (active). For the same compound, the growth inhibition is 14% in assay [5] (setting [7]); 96% (active) in assay [5] (setting [8]); 81.2% (active) in assay [5] (at 50.0 µM); 13% in assay [6] (setting [7]); 95% (active) in assay [6] (setting [8]); 86.5% (active) in assay [6] (at 50.0 µM).

For `Cc1cccc(OCC(O)CN2CC2)c1` (configuration not stated), the growth inhibition is 2% in assay [1] (setting [7]); 64% in assay [1] (setting [8]); 87.4% (active) in assay [1] (at 50.0 µM); 4% in assay [2] (setting [7]); 52% in assay [2] (setting [8]); 89.8% (active) in assay [2] (at 50.0 µM). Moreover, the growth inhibition in assay [3] (setting [7]) was 4%; in assay [3] (setting [8]), 78% (active); in assay [3] (at 50.0 µM) it was 89.4% (active); in assay [4] (setting [7]) it was 4%; in assay [4] (setting [8]), 34%; in assay [4] (at 50.0 µM) it was 87.8% (active). The growth inhibition in assay [5] (setting [7]) was -1%; in assay [5] (setting [8]) it was 34%; in assay [5] (at 50.0 µM) it was 87.8% (active); in assay [6] (setting [7]), 2%; in assay [6] (setting [8]), 95% (active); in assay [6] (at 50.0 µM) it was 88.5% (active).

As for `O=c1c2ccccc2[se]n1-c1ccccc1`, the growth inhibition in assay [1] (setting [7]) was 6%; in assay [1] (setting [8]) it was 29%; in assay [1] (at 50.0 µM) it was 70.2% (active); in assay [2] (setting [7]), -12%; in assay [2] (setting [8]), 32%; in assay [2] (at 50.0 µM), 88.8% (active). Also, the growth inhibition in assay [3] (setting [7]) is -4%; in assay [3] (setting [8]), 23%; in assay [3] (at 50.0 µM) it was 81.3% (active); in assay [4] (setting [7]), -19%; in assay [4] (setting [8]) it was 26%; in assay [4] (at 50.0 µM) it was 66.6%. Further, the growth inhibition was -15% in assay [5] (setting [7]); 21% in assay [5] (setting [8]); 4.2% in assay [5] (at 50.0 µM); -12% in assay [6] (setting [7]); 62% in assay [6] (setting [8]); 86% (active) in assay [6] (at 50.0 µM).

In the case of `CC(=O)Nc1ccc(/C=N/N=C(/N)N[N+](=O)[O-])cc1`, the growth inhibition in assay [1] (setting [7]) is -7%; in assay [1] (setting [8]), -1%; in assay [1] (at 50.0 µM) it was 61.5%; in assay [2] (setting [7]) it was -7%; in assay [2] (setting [8]), -2%; in assay [2] (at 50.0 µM) it was 63.8%. The growth inhibition is -5% in assay [3] (setting [7]); -1% in assay [3] (setting [8]); 52.9% in assay [3] (at 50.0 µM); -1% in assay [4] (setting [7]); 1% in assay [4] (setting [8]); 83.8% (active) in assay [4] (at 50.0 µM). The growth inhibition was -2% in assay [5] (setting [7]); -6% in assay [5] (setting [8]); 71.5% (active) in assay [5] (at 50.0 µM); 1% in assay [6] (setting [7]); -9% in assay [6] (setting [8]); 81.3% (active) in assay [6] (at 50.0 µM).

In the case of `C[CH2][Sn][CH2]C.c1cc[c]([Ge]([c]2ccccc2)[c]2ccccc2)cc1.c1cc[c]([Sn]([c]2ccccc2)[c]2ccccc2)cc1`, the growth inhibition in assay [1] (setting [7]) is 99% (active); in assay [1] (setting [8]) it was 96% (active); in assay [1] (at 50.0 µM) it was 99.2% (active); in assay [2] (setting [7]), 99% (active); in assay [2] (setting [8]) it was 98% (active); in assay [2] (at 50.0 µM) it was 99.5% (active). Besides, the growth inhibition in assay [3] (setting [7]) was 100% (active); in assay [3] (setting [8]), 98% (active); in assay [3] (at 50.0 µM) it was 99.5% (active); in assay [4] (setting [7]), 98% (active); in assay [4] (setting [8]), 97% (active); in assay [4] (at 50.0 µM), 98.4% (active). The growth inhibition in assay [5] (setting [7]) was 99% (active); in assay [5] (setting [8]), 95% (active); in assay [5] (at 50.0 µM), 99.3% (active); in assay [6] (setting [7]), 99% (active); in assay [6] (setting [8]), 97% (active); in assay [6] (at 50.0 µM), 98.8% (active).
